# GDH-TPI counter-1 – counter-screen for M. tuberculosis FBA inhibitors: GDH-TPI coupled enzymes; GDH-TPI coupled enzyme counterscreen, NADH absorbance; inhibition, % at 4.8 µM; 1.2% of 360,000 active;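 note: 0% = DMSO wells and 100% = wells lacking the enzyme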
# Mtb FBA inh – inhibits M. tuberculosis FBA enzyme; purified M. tuberculosis FBA, fluorescence read-out; inhibition, % at 1 µM; 2.3% of 360,000 active; AID 588726; in the data active = inhibition above about 27%;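 note: 0% = vehicle and 100% = reference inhibitor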
# Target sequence (P9WQA3 whole entry, looked up): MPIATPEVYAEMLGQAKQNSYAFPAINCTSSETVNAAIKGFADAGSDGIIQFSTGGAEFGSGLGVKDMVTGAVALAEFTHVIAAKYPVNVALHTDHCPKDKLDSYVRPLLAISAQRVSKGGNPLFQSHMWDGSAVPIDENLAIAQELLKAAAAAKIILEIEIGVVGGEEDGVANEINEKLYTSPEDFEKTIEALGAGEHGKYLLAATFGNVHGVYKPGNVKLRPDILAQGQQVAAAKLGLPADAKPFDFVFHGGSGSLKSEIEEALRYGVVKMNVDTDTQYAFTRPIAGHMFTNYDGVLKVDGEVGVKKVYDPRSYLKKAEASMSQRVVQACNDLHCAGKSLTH
# RecA intein inh – inhibitors of M. tuberculosis RecA intein splicing. inhibition, % (no concentration beside the values). P9WHJ3. AID 2221. 0.75% of 290,000 active. cell-free RecA intein splicing, fluorescence; in the data active = inhibition above about 30%; inconclusive = no clear call, values can overlap the other calls;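 note: 0% = vehicle wells and 100% = reference inhibitor control wells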
# CCHF vOTU inh-1 – blocks the CCHF virus ovarian tumor domain protease; inhibition, % at 11.5 µM; 0.55% of 370,000 active; AID 651958; CCHFV vOTU protease, Pep-AMC fluorescence; note: 0% = vehicle wells with enzyme and 100% = no enzyme wells
# Mtb bLac sens – beta-lactam sensitization of Mtb H37Rv | M. tuberculosis H37Rv growth with meropenem, percent inhibition | inhibition, % at 25 µM | 0.27% of 330,000 active; call rule not given here;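 note: growth measured after seven days incubation then overnight dye step; 0% = bacteria only wells and 100% = bacteria with antibiotic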
# GFP chromophore – counter-screen GFP chromophore formation inhibition. cell-free GFP chromophore formation, fluorescence. EC50, µM. shares compounds with RecA intein inh. 83% of 2,100 active; call rule not given here
# Mtb FBA inh conf – confirmation of M. tuberculosis fructose-bisphosphate aldolase inhibitors | inhibition, % at 1 µM | AID 651616 | purified M. tuberculosis FBA, fluorescence read-out | 78% of 5,600 active | shares compounds with Mtb FBA inh; in the data active = inhibition above about 27%;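 note: 0% = vehicle wells and 100% = reference inhibitor wells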
# GDH-TPI counter-2 – counter-screen for M. tuberculosis FBA inhibitors: GDH-TPI coupled enzyme inhibition; AID 652141; 81% of 5,600 active; inhibition, % at 1 µM; shares compounds with Mtb FBA inh; GDH-TPI coupled enzyme counterscreen, fluorescence; in the data active = inhibition above about 10%
# CCHF vOTU inh-2 – CCHFV vOTU protease inhibition, confirmation | shares compounds with CCHF vOTU inh-1 | Recombinant CCHFV vOTU, Pep-AMC fluorescence | inhibition, % at 11.5 µM | 17% of 1,900 active | AID 686976
# An asterisk follows results filed as active; ? = inconclusive; nt = not tested or not shown; + = active, no number. Hits are enriched below; roughly 4.2% of the tested compounds scored in any of these assays. Cut-off read from the data, not from the text of the source, unless noted: active = inhibition above about 30%; inactive = the rest.
SMILES,GDH-TPI counter-1,Mtb FBA inh,RecA intein inh,CCHF vOTU inh-1,Mtb bLac sens,GFP chromophore,CCHF vOTU inh-2,others
COc1ccccc1Nc1cc2cc(Br)ccc2c(=O)[nH]1,11.4,5.8,46.8*,108.8*,-4.2,7.77*,92.8*,
CCC(c1nc2ccccc2[nH]1)n1c(-c2ccc3cc[nH]c3c2)nc2ccccc21 (stereo not given),nt,nt,nt,-12.1,nt,nt,nt,
O=C(O)CSc1cc(NS(=O)(=O)c2ccc(Cl)cc2)c2ccccc2c1O,7.8,-2.4,96.3*,104.0*,14.7,9.76*,95.3*,
COC(=O)[C@]12C[C@H](CC(=O)NCc3ccc(OC)c(OC)c3)C(=O)N(Cc3ccco3)C1=C[C@H](COCc1ccccc1)O[C@@H]2C,nt,nt,nt,-1.9,nt,nt,nt,
O=C(O)c1cccc(NC2=C(n3nnc4ccccc43)C(=O)c3ccccc3C2=O)c1,2.3,-9.2,77.9*,78.7*,6.8,1.92*,84.7*,
COc1cc2ccc(=O)oc2c(O)c1OCC=C(C)C,14.4,2.0,-57.4,-11.4,-0.2,nt,nt,
Nc1c(O)cccc1C(=O)O,1.4,39.7*,71.5*,29.6*,-1.5,6.1*,0.7,Mtb FBA inh conf=+;GDH-TPI counter-2=192.6*
COc1ccc(S(=O)(=O)Nc2cc(SCC(=O)O)c(O)c3ccccc23)cc1,4.0,-2.2,96.4*,102.1*,8.2,0.651*,38.9*,
COc1ccc(OC)c(Nc2cc3ccccc3c(=O)[nH]2)c1,16.6,9.3,82.9*,98.8*,0.8,1.85*,90.4*,
O=C(NCCc1ccccc1)OCc1cn(Cc2ccc(F)cc2)nn1,nt,nt,nt,-3.2,nt,nt,nt,
CN1CCc2nc(SCC(=O)Nc3ccc(OC(F)(F)F)cc3)c(C#N)c(-c3cccs3)c2C1,-1.5,-1.5,88.3*,35.3*,-0.1,3.88*,-7.0,
Cc1cc(C=C(C#N)C#N)c(C)n1-c1ccccc1,0.0,-1.6,1.9,4.8,0.8,nt,nt,
COc1ccc(O)c(C(c2c(C)[nH][nH]c2=O)c2c(C)[nH][nH]c2=O)c1,-2.9,0.0,91.8*,84.2*,2.4,3.77*,-14.7,
CCCC(=O)Nc1nc2ccc(OCC)cc2s1,1.4,3.1,-4.2,8.5,-2.2,nt,nt,
COc1ccc(NC(=S)Nc2ccc3nsnc3c2)cc1,13.1,-2.5,40.2*,117.8*,3.2,>38,99.6*,
O=C(NC1CCCCN(Cc2cccc(F)c2)C1=O)c1ccc2ccccc2c1 (stereo not given),nt,nt,nt,5.3,nt,nt,nt,
CC(C)[C@@]1(NC(=O)[C@@H]2C[C@@H]3c4cccc5[nH]cc(c45)C[C@H]3N(C)C2)O[C@@]2(O)[C@@H]3CCCN3C(=O)[C@H](Cc3ccccc3)N2C1=O,-1.4,-2.7,7.6,20.3,8.4,nt,nt,
Cc1ccccc1-c1cc2c(nn1)-c1ccccc1C2=O,9.1,-0.8,75.0*,96.5*,97.0,13.1*,93.7*,
O=c1[nH]c(Nc2ccccc2)cc2cc(Br)ccc12,-7.8,2.1,89.7*,101.3*,20.7,6.01*,97.6*,
COc1cc(NC(C)CCCN)c2ncccc2c1Oc1ccccc1 (stereo not given),10.8,1.1,35.9*,29.9*,3.1,33.5*,-3.0,
CCCCCN1CCCCC(NC(=O)c2c(F)cccc2F)C1=O (stereo not given),nt,nt,nt,-3.6,nt,nt,nt,
COc1ccc(NC(=O)/C(C#N)=C/c2ccc[nH]2)c(OC)c1,2.8,-3.2,0.0,2.8,-3.4,nt,nt,
Oc1cccc(/C=N/NC(=S)NCCN2CCOCC2)c1O,16.0,-1.8,-37.8,3.4,3.2,nt,nt,
CCCCCC(=O)N1CCN(CCN=CC2=C(O)CC(c3ccc(OC)cc3)CC2=O)CC1 (stereo not given),2.6,5.3,-0.4,-12.5,-1.6,nt,nt,
CCC(=O)Nc1ccc(N2CCCCC2)cc1,7.5,1.3,-3.6,6.1,3.1,nt,nt,
SMILES,GDH-TPI counter-1,Mtb FBA inh,RecA intein inh,CCHF vOTU inh-1,Mtb bLac sens,GFP chromophore,CCHF vOTU inh-2,others
CCCC[C@H](C(=O)N(C)c1cccc(OC)c1)[C@@H](O)c1ccc2ccccc2c1,nt,nt,nt,11.9,nt,nt,nt,
Cc1nn(-c2cccc(Cl)c2)c2c1C(c1cccnc1)C(C#N)=C(N)O2 (stereo not given),10.8,-6.2,34.7*,35.5*,5.3,21.3*,-19.8,
CC(=O)c1cc(-c2cccc(C(C)C)c2)c(=O)n2c1CCC2,nt,nt,nt,4.4,nt,nt,nt,
CCCCn1c(NS(=O)(=O)c2ccccc2)c(S(=O)(=O)c2ccc(C)cc2)c2nc3ccccc3nc21,15.1,4.1,75.9*,108.4*,-1.2,?,50.9*,
CCCCCCc1c[nH]c2ccc(O)c(-c3ccccc3)c12,nt,nt,nt,5.6,nt,nt,nt,
Brc1ccc(-c2nn3c(-c4ccccc4)nnc3s2)cc1,nt,nt,nt,-3.4,nt,nt,nt,
CC(=O)O[C@@H]1C=C[C@@H](C#Cc2ccc(C(C)(C)C)cc2)O[C@@H]1COC(=O)NC(C)C,nt,nt,nt,-4.9,nt,nt,nt,
COCC(C)NC(=O)CCS(=O)(=O)c1nc(-c2ccc(OC)cc2)cc(C(F)(F)F)n1 (stereo not given),36.4*,77.5*,32.8*,-0.4,20.5,34.9*,nt,Mtb FBA inh conf=+;GDH-TPI counter-2=+
Cn1cccc1C=NNC(=O)c1cc(-c2ccc(Cl)cc2)n[nH]1,nt,nt,nt,13.3,nt,nt,nt,
O=c1[nH]c(Nc2ccccc2)cc2ccccc12,8.4,11.0,63.6*,88.4*,1.7,?,5.8,
COC(=O)C12C=C3CC(c4ccc(OC)cc4)=C3C(=O)N1Cc1[nH]c3ccccc3c1C2 (stereo not given),nt,nt,nt,-10.7,nt,nt,nt,
O=C(COc1ccc2c3c(c(=O)oc2c1)CCC3)NCC1CCC(C(=O)O)CC1 (stereo not given),14.7,16.2,-0.5,14.2,-1.2,nt,nt,
Cc1cc(=O)n(-c2ccc(C(=O)O)cc2)[nH]1,6.6,-4.2,93.9*,54.3*,-4.6,2.83*,-19.8,
CCCCn1c(NC(=O)c2ccc(Br)o2)c(S(=O)(=O)c2ccccc2)c2nc3ccccc3nc21,21.1,58.8*,90.1*,60.5*,-6.6,?,-29.4,Mtb FBA inh conf=6.4;GDH-TPI counter-2=-3.6
CSCCC(NS(=O)(=O)c1ccccc1)C(=O)OC(C)C(=O)Nc1ccc(Cl)cn1 (stereo not given),5.1,2.0,nt,20.0,-2.2,nt,nt,
C[C@H]1[C@@H](c2ccccc2)Oc2ccc(Cl)cc2S(=O)(=O)N1Cc1cccc(Cl)c1,nt,nt,nt,9.1,nt,nt,nt,
COc1cccc(CO[C@H]2C=C[C@@H](c3ccccc3)O[C@@H]2COC(C)=O)c1,nt,nt,nt,-1.5,nt,nt,nt,
Cc1ccc(C)c(NC(=O)C2CCCN2S(=O)(=O)c2cccnc2)c1 (stereo not given),nt,nt,nt,-1.9,nt,nt,nt,
COC[C@@H]1CCCN1c1cccc2c1S(=O)(=O)N1CC[C@H](C1)O2,nt,nt,nt,1.2,nt,nt,nt,
CCCCCn1c(NC(=O)c2ccco2)c(S(=O)(=O)c2ccc(C)cc2)c2nc3ccccc3nc21,23.8,96.3*,80.0*,70.8*,-4.9,>38,-62.6,Mtb FBA inh conf=30.4*;GDH-TPI counter-2=21.3*
